Laboratory results as given in PubChem BioAssay AID1159580 (chemical genetic matrix, 2015).
Several values for one entry are separate records, joined by “and”; a condition that tells them apart may be missing. Equal values may be shown once. Hit rate of the full screen: of about 5,500 compounds, about 2,000 (36%) were called active. Roughly 18% stayed inconclusive and do not appear here. No stated cut-off is given here; in the data, active means normalized growth mostly below about 0.91 (no sharp cut-off); inconclusive means no clear call, values can overlap the other calls; inactive means mostly above about 0.92. Some of the results follow.

Experiment: chemical genetic growth profiling, strain panel (AID 1159580);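 further: tested at 20 µM; growth read once vehicle control cultures reached saturation at 30 °C; 1 = growth at the plate median or of vehicle wells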
Details: S. cerevisiae deletion strains, growth OD

Measured: normalized growth

COC(=O)Nc1nc2ccc(Sc3ccccc3)cc2[nH]1
inactive: locus YAL013W, strain DEP1, stronger effect = lower value 1 | locus YAL021C, strain ccr4, stronger effect = lower value 1.01 | locus YAL026C, strain drs2, stronger effect = lower value 1 | locus YAL030W, strain snc1, stronger effect = lower value 0.986 | locus YBL061C, strain skt5, stronger effect = lower value 0.986 | locus YBR009C, strain hhf1, stronger effect = lower value 0.993 | locus YBR021W, strain FUR4, stronger effect = lower value 1.02 | locus YBR023C, strain chs3, stronger effect = lower value 0.989 | locus YBR171W, strain sec66, stronger effect = lower value 0.987 | locus YBR229C, strain ROT2, stronger effect = lower value 0.997 | locus YBR279W, strain paf1, stronger effect = lower value 0.985 | locus YCL011C, strain gbp2, stronger effect = lower value 0.991 | locus YCL016C, strain dcc1, stronger effect = lower value 1 | locus YCL061C, strain MRC1, stronger effect = lower value 1.01 | locus YCL069W, strain vba3, stronger effect = lower value 0.99 | locus YCR088W, strain abp1, stronger effect = lower value 0.996 | locus YDL005C, strain med2, stronger effect = lower value 0.987 | locus YDL035C, strain GPR1, stronger effect = lower value 0.98 | locus YDL040C, strain nat1, stronger effect = lower value 1.01 | locus YDL074C, strain BRE1, stronger effect = lower value 0.994 | locus YDL101C, strain DUN1, stronger effect = lower value 1.02 | locus YDL134C, strain PPH21, stronger effect = lower value 1.01 | locus YDL185W, strain tfp1, stronger effect = lower value 0.986 | locus YDL192W, strain arf1, stronger effect = lower value 1 | locus YDR001C, strain nth1, stronger effect = lower value 0.996 | locus YDR069C, strain doa4, stronger effect = lower value 0.984 | locus YDR101C, strain arx1, stronger effect = lower value 0.99 | locus YDR137W, strain rgp1, stronger effect = lower value 0.965 | locus YDR150W, strain NUM1, stronger effect = lower value 0.975 | locus YDR159W, strain sac3, stronger effect = lower value 0.99 | locus YDR162C, strain NBP2, stronger effect = lower value 1 | locus YDR195W, strain ref2 1.04 | locus YDR297W, strain sur2, stronger effect = lower value 0.97 | locus YDR318W, strain mcm21, stronger effect = lower value 1.01 | locus YDR335W, strain msn5, stronger effect = lower value 1 | locus YDR388W, stronger effect = lower value 1 | locus YDR392W, strain spt3, stronger effect = lower value 0.993 | locus YDR502C, strain sam2, stronger effect = lower value 0.98 | locus YEL037C, strain rad23, stronger effect = lower value 1 | locus YEL061C, strain CIN8 (second series), stronger effect = lower value 0.999 | locus YEL061C, strain CIN8, stronger effect = lower value 0.995 | locus YER015W, strain faa2, stronger effect = lower value 0.988 | locus YER016W, strain bim1, stronger effect = lower value 0.985 | locus YER110C, stronger effect = lower value 0.995 | locus YER111C, strain swi4, stronger effect = lower value 0.992 | locus YER155C, strain BEM2 (second series), stronger effect = lower value 0.978 | locus YER155C, strain BEM2, stronger effect = lower value 1 | locus YER167W, strain BCK2, stronger effect = lower value 0.991 | locus YFR010W, strain ubp6, stronger effect = lower value 0.995 | locus YGL078C, strain dbp3, stronger effect = lower value 0.99 | locus YGL086W, strain mad1, stronger effect = lower value 0.955 | locus YGL167C, strain pmr1, stronger effect = lower value 0.98 | locus YGL173C, strain kem1, stronger effect = lower value 0.991 | locus YGL227W, strain vid30, stronger effect = lower value 0.993 | locus YGL240W, strain doc1, stronger effect = lower value 0.987 | locus YGL248W, strain PDE1, stronger effect = lower value 1 | locus YGL253W, strain hxk2, stronger effect = lower value 1 | locus YGR135W, strain pre9, stronger effect = lower value 0.99 | locus YGR229C, strain SMI1, stronger effect = lower value 0.941 | locus YGR252W, strain gcn5, stronger effect = lower value 0.895 | locus YHR013C, strain ard1, stronger effect = lower value 0.969 | locus YHR027C, strain rpn1, stronger effect = lower value 0.998 | locus YHR030C, strain SLT2, stronger effect = lower value 0.995 and 0.963 | locus YHR079C, strain IRE1 (second series), stronger effect = lower value 1.01 | locus YHR079C, strain IRE1, stronger effect = lower value 0.964 | locus YHR094C, strain hxt1, stronger effect = lower value 1 | locus YHR129C, strain ARP1, stronger effect = lower value 1.01 | locus YHR142W, strain chs7, stronger effect = lower value 0.989 | locus YHR200W, strain rpn10, stronger effect = lower value 0.984 | locus YIL066C, strain RNR3, stronger effect = lower value 0.997 | locus YIL073C, strain SPO22, stronger effect = lower value 0.998 | locus YIL125W, strain kgd1, stronger effect = lower value 0.99 | locus YIR030C, strain dcg1, stronger effect = lower value 1 | locus YJL092W, strain hpr5, stronger effect = lower value 1 | locus YJL095W, strain BCK1 (second series), stronger effect = lower value 0.985 | locus YJL095W, strain BCK1, stronger effect = lower value 1.03 and 0.949 | locus YJL115W, strain asf1, stronger effect = lower value 1.01 | locus YJL129C, strain trk1, stronger effect = lower value 0.976 | locus YJL134W, strain LCB3, stronger effect = lower value 1 | locus YJL154C, strain vps35, stronger effect = lower value 0.993 | locus YJL164C, strain tpk1, stronger effect = lower value 1 | locus YJL166W, strain qcr8, stronger effect = lower value 0.972 | locus YJL168C, strain set2, stronger effect = lower value 1 | locus YJL187C, strain SWE1 (second series), stronger effect = lower value 1.01 | locus YJR043C, strain POL32, stronger effect = lower value 0.988 | locus YJR066W, strain TOR1, stronger effect = lower value 0.872
active: locus YBR231C, strain swc5, stronger effect = lower value 0.753 | locus YCL029C, strain bik1, stronger effect = lower value 0.826 | locus YDR334W, strain swr1, stronger effect = lower value 0.788 | locus YEL003W, strain gim4, stronger effect = lower value 0.206 | locus YGR078C, strain PAC10, stronger effect = lower value 0.0823
